Compounds without any hit were thinned out: in the full panel of roughly 79,000, 15% have a hit. The source made the active and inactive calls. Cut-off read from the data, not from the text of the source: active = growth inhibition above about 70%; inactive = the rest.
Tests used:
[1] = NCI Yeast Anticancer Drug Screen. Data for the rad52 strain (AID 147);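 note: 0% = growth of vehicle-treated control cultures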; settings: S. cerevisiae rad52 mutant growth inhibition, active compounds read high
Summary of the method: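 The repair-mutant yeast strain was incubated with compounds, then growth was read and inhibition derived relative to vehicle.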

[2] = NCI Yeast Anticancer Drug Screen. Data for the wt1 strain (AID 149);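 note: 0% = growth of vehicle-treated wt1 cultures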; settings: S. cerevisiae wt1 strain (SPY 50644) growth inhibition, active compounds read high
Summary of the method: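 Compounds are added to wt1 yeast cultures. Growth is then measured. Inhibition is expressed relative to vehicle-treated controls.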

[3] = NCI Yeast Anticancer Drug Screen. Data for the rad50EPP+ strain (AID 151);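 note: 0% = growth of vehicle-treated control cultures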; settings: S. cerevisiae rad50 mutant strain, active compounds read high
Summary of the method: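 Vehicle-normalised growth inhibition; rad50EPP+ yeast strain, altered in DNA damage repair, compound-treated.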

[4] = NCI Yeast Anticancer Drug Screen. Data for the mgt1 strain (AID 153); settings: S. cerevisiae mgt1 mutant growth inhibition, active compounds read high
Summary of the method: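 Vehicle-normalized growth inhibition is determined in mgt1 yeast, a strain selected for a defined alteration in DNA repair or cell cycle control.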

[5] = NCI Yeast Anticancer Drug Screen. Data for the rad50 strain (AID 155);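 note: 0% = growth of vehicle-only cultures of the same strain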; settings: S. cerevisiae rad50 strain growth inhibition, active compounds read high
Summary of the method: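 Inhibition values express reduced yeast growth in compound-treated cultures relative to vehicle-treated controls.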

[6] = NCI Yeast Anticancer Drug Screen. Data for the mec2-1 strain (AID 157); settings: S. cerevisiae mec2-1 strain, active compounds read high
Summary of the method: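 Mutant yeast (mec2-1) grown with compound; growth inhibition relative to vehicle control reported.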

[7] = NCI Yeast Anticancer Drug Screen. Data for the rad14 strain (AID 159);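 note: 0% = growth of vehicle-treated control cultures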; settings: S. cerevisiae rad14 strain growth inhibition, active compounds read high
Summary of the method: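 A mutant yeast strain defective in DNA damage repair is treated with compound; inhibition of its growth is scored against untreated, vehicle-exposed cultures.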

[8] = NCI Yeast Anticancer Drug Screen. Data for the sgs1 mgt1 strain (AID 161);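 note: 0% = growth of cultures given vehicle only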; settings: S. cerevisiae sgs1 mgt1 strain, active compounds read high
Summary of the method: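 Yeast cells carrying a defined DNA-repair defect were exposed to test compounds. Growth inhibition was measured relative to vehicle-treated controls.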

[9] = NCI Yeast Anticancer Drug Screen. Data for the CLN2oe strain (AID 163);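 note: 0% = growth of vehicle-only control cultures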; settings: S. cerevisiae CLN2oe strain, active compounds read high
Summary of the method: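 Compounds are applied to yeast harbouring a defined cell-cycle control change; reduced growth compared with vehicle-treated controls gives the value.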

[10] = NCI Yeast Anticancer Drug Screen. Data for the cln2 rad14 strain (AID 165);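 note: 0% = growth equal to vehicle treated cultures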; settings: S. cerevisiae cln2 rad14 strain, active compounds read high
Summary of the method: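 Readout is yeast growth inhibition versus vehicle-treated controls, using a strain with cln2 and rad14 alterations exposed to compound.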

[11] = NCI Yeast Anticancer Drug Screen. Data for the bub3 strain (AID 167); settings: S. cerevisiae bub3 mutant strain, active compounds read high
Summary of the method: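 Steps: expose the mutant yeast strain to compound; grow alongside vehicle-treated cultures; measure growth; express inhibition against the vehicle cultures.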

[12] = NCI Yeast Anticancer Drug Screen. Data for the sgs1 strain (AID 173);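 note: 0% = growth of vehicle-only control cultures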; settings: S. cerevisiae sgs1 mutant, active compounds read high
Summary of the method: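 Each compound was added to cultures of the altered yeast strain. Growth was recorded, and inhibition was derived by comparison with vehicle controls.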

[13] = NCI Yeast Anticancer Drug Screen. Data for the mlh1 rad18 strain (AID 175); settings: S. cerevisiae mlh1 rad18 strain growth inhibition, active compounds read high
Summary of the method: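 Genetically defined yeast (DNA repair-deficient) exposed to compounds; growth inhibition determined relative to vehicle.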

[14] = NCI Yeast Anticancer Drug Screen. Data for the rad18 strain (AID 177); settings: S. cerevisiae rad18 mutant growth inhibition, active compounds read high
Summary of the method: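 Vehicle-treated cultures served as the baseline for scoring compound-induced growth inhibition in DNA-repair-mutant yeast.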

[15] = NCI Yeast Anticancer Drug Screen. Data for the wt2 strain (AID 169);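 note: 0% = growth of vehicle-treated yeast cultures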; settings: S. cerevisiae wt2 strain growth inhibition, active compounds read high
Summary of the method: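 Against vehicle-treated controls, the growth of yeast exposed to each compound was compared, and the inhibition was recorded.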

[16] = NCI Yeast Anticancer Drug Screen. Data for the mlh1 strain (AID 171);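 note: 0% = growth of vehicle-treated control cultures of the same strain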; settings: S. cerevisiae mlh1 strain growth inhibition, active compounds read high
Summary of the method: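 Measured: yeast growth. Reference: vehicle-treated controls. Organism: strain with a defined alteration affecting DNA damage repair or cell cycle control, treated with compound.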

[17] = at 5.0 µM (retest, dose inferred, filed as 0.5)
[18] = at 50.0 µM (retest, dose inferred, filed as 5.0)

Measured: growth inhibition

COc1cc2ccc(/C=C\[N+](=O)[O-])cc2cc1OC
inactive: [1]; at 1.2 µM 1% | [1]; at 3.7 µM 13% | [2]; at 1.2 µM -24% | [2]; at 3.7 µM -25% | [2]; at 11.0 µM -37% | [3]; at 1.2 µM 18% | [3]; at 3.7 µM 39% | [4]; at 1.2 µM -18% | [4]; at 3.7 µM -23% | [4]; at 11.0 µM 24% | [5]; at 1.2 µM -5% | [5]; at 3.7 µM 26% | [5]; [17] 44% | [5]; at 11.0 µM 51% | [6]; at 1.2 µM 10% | [6]; at 3.7 µM -34% | [6]; [17] 29% | [6]; at 11.0 µM 38% | [7]; at 1.2 µM -26% | [7]; at 3.7 µM -39% | [7]; at 11.0 µM -18% | [8]; [17] 11% | [9]; at 1.2 µM 12% | [9]; at 3.7 µM 0% | [9]; at 11.0 µM -4% | [10]; [17] -14% | [10]; [18] -25% | [11]; at 1.2 µM -30% | [11]; at 3.7 µM -21% | [11]; [17] 17% | [11]; at 11.0 µM -22% | [11]; [18] 53% | [12]; at 1.2 µM -4% | [12]; at 3.7 µM 16% | [12]; at 11.0 µM 47% | [13]; [17] 45% | [14]; at 1.2 µM -17% | [14]; at 3.7 µM -33% | [14]; at 11.0 µM 18%
active: [1]; at 11.0 µM 70% | [1]; at 33.0 µM 97% | [1]; at 100.0 µM 94% | [2]; at 33.0 µM 98% | [2]; at 100.0 µM 96% | [3]; at 11.0 µM 83% | [3]; at 33.0 µM 98% | [3]; at 100.0 µM 96% | [4]; at 33.0 µM 97% | [4]; at 100.0 µM 95% | [5]; at 33.0 µM 96% | [5]; [18] 99% | [5]; at 50.0 µM 91% | [5]; at 100.0 µM 94% | [6]; at 33.0 µM 97% | [6]; [18] 99% | [6]; at 50.0 µM 90.5% | [6]; at 100.0 µM 95% | [7]; at 33.0 µM 97% | [7]; at 100.0 µM 95% | [8]; [18] 85% | [8]; at 50.0 µM 90.7% | [9]; at 33.0 µM 91% | [9]; at 100.0 µM 95% | [10]; at 50.0 µM 86.1% | [11]; at 33.0 µM 85% | [11]; at 50.0 µM 91.9% | [11]; at 100.0 µM 95% | [12]; at 33.0 µM 98% | [12]; at 100.0 µM 97% | [13]; [18] 98% | [13]; at 50.0 µM 92.3% | [14]; at 33.0 µM 97% | [14]; at 100.0 µM 93%

Cc1ccc(Cl)c2[nH]c(-c3ccccc3)cc(=O)c12
active: [11]; [18] 93% | [11]; at 50.0 µM 72% | [13]; [18] 94%
inactive: [1]; at 1.2 µM -1% | [1]; at 3.7 µM -1% | [1]; at 11.0 µM 1% | [1]; at 33.0 µM 2% | [1]; at 100.0 µM 3% | [2]; at 1.2 µM -3% | [2]; at 3.7 µM -3% | [2]; at 11.0 µM -4% | [2]; at 33.0 µM -2% | [2]; at 100.0 µM 0% | [3]; at 1.2 µM 1% | [3]; at 3.7 µM 2% | [3]; at 11.0 µM 6% | [3]; at 33.0 µM 9% | [3]; at 100.0 µM 6% | [4]; at 1.2 µM -5% | [4]; at 3.7 µM -3% | [4]; at 11.0 µM 19% | [4]; at 33.0 µM -25% | [4]; at 100.0 µM -4% | [5]; at 1.2 µM -1% | [5]; at 3.7 µM 0% | [5]; [17] -10% | [5]; at 11.0 µM -29% | [5]; at 33.0 µM 0% | [5]; [18] 13% | [5]; at 50.0 µM 29.2% | [5]; at 100.0 µM 0% | [6]; at 1.2 µM 0% | [6]; at 3.7 µM -3% | [6]; [17] -11% | [6]; at 11.0 µM 0% | [6]; at 33.0 µM -2% | [6]; [18] 10% | [6]; at 50.0 µM 40.6% | [6]; at 100.0 µM 0% | [7]; at 1.2 µM -2% | [7]; at 3.7 µM -6% | [7]; at 11.0 µM -2% | [7]; at 33.0 µM -12% | [7]; at 100.0 µM 1% | [8]; [17] -28% | [8]; [18] 12% | [8]; at 50.0 µM 55.5% | [10]; [17] -9% | [10]; [18] -2% | [10]; at 50.0 µM 13.4% | [11]; at 1.2 µM -2% | [11]; at 3.7 µM -2% | [11]; [17] -17% | [11]; at 11.0 µM 7% | [11]; at 33.0 µM 0% | [11]; at 100.0 µM 2% | [15]; at 1.2 µM -2% | [15]; at 3.7 µM -1% | [15]; at 11.0 µM -1% | [15]; at 33.0 µM -1% | [15]; at 100.0 µM -1% | [16]; at 1.2 µM 0% | [16]; at 3.7 µM -2% | [16]; at 11.0 µM -4% | [16]; at 33.0 µM -2% | [16]; at 100.0 µM 0% | [12]; at 1.2 µM -3% | [12]; at 3.7 µM -4% | [12]; at 11.0 µM -4% | [12]; at 33.0 µM -3% | [12]; at 100.0 µM 0% | [13]; [17] -18% | [13]; at 50.0 µM 62.8% | [14]; at 1.2 µM -5% | [14]; at 3.7 µM -1% | [14]; at 11.0 µM -6% | [14]; at 33.0 µM -24% | [14]; at 100.0 µM 14%

CCCC/C=C/C(CC)(C(=O)OCC)C(=O)OCC
inactive: [1]; at 1.2 µM -1% | [1]; at 3.7 µM -2% | [1]; at 11.0 µM -4% | [1]; at 33.0 µM -1% | [1]; at 100.0 µM -2% | [2]; at 1.2 µM -2% | [2]; at 3.7 µM -3% | [2]; at 11.0 µM -5% | [2]; at 33.0 µM -7% | [2]; at 100.0 µM -9% | [3]; at 1.2 µM -2% | [3]; at 3.7 µM 1% | [3]; at 11.0 µM -2% | [3]; at 33.0 µM 3% | [3]; at 100.0 µM 39% | [4]; at 1.2 µM -3% | [4]; at 3.7 µM -1% | [4]; at 11.0 µM -2% | [4]; at 33.0 µM -5% | [4]; at 100.0 µM -3% | [5]; at 1.2 µM -2% | [5]; at 3.7 µM -4% | [5]; [17] -9% | [5]; at 11.0 µM -3% | [5]; at 33.0 µM -3% | [5]; [18] -11% | [5]; at 50.0 µM 3.6% | [5]; at 100.0 µM -6% | [6]; at 1.2 µM 0% | [6]; at 3.7 µM -1% | [6]; [17] 5% | [6]; at 11.0 µM -2% | [6]; at 33.0 µM -1% | [6]; [18] 43% | [6]; at 50.0 µM -11.7% | [6]; at 100.0 µM -1% | [7]; at 1.2 µM -2% | [7]; at 3.7 µM -5% | [7]; at 11.0 µM -2% | [7]; at 33.0 µM -1% | [7]; at 100.0 µM 1% | [8]; [17] -3% | [8]; [18] 33% | [8]; at 50.0 µM 10.6% | [10]; [17] 6% | [10]; [18] 24% | [10]; at 50.0 µM 16.6% | [11]; at 1.2 µM 0% | [11]; at 3.7 µM -1% | [11]; [17] 11% | [11]; at 11.0 µM 1% | [11]; at 33.0 µM 6% | [11]; [18] 52% | [11]; at 50.0 µM 24.1% | [11]; at 100.0 µM 11% | [15]; at 1.2 µM -3% | [15]; at 3.7 µM -4% | [15]; at 11.0 µM -5% | [15]; at 33.0 µM -5% | [15]; at 100.0 µM -5%
